Columns and labels:
Assay in all cases: pooled miR-30 sensor sort-seq; sequence = guide strand
Settings in all cases: shRNA
ABHD8 = target: ABHD8
ACTL6A = target: ACTL6A
ADAD1 = target: ADAD1
ADAM19 = target: ADAM19
ADCYAP1 = target: ADCYAP1
ADC = target: ADC
ADD2 = target: ADD2
ADRB1 = target: ADRB1
AHCY = target: AHCY
AKR1C4 = target: AKR1C4
ALDH1A3 = target: ALDH1A3
ALDH9A1 = target: ALDH9A1
ANGPTL1 = target: ANGPTL1
ANAPC5 = target: ANAPC5
ANG = target: ANG
ANGPTL3 = target: ANGPTL3
Also: reference of the scale not given here.

TTTGCAGCTAGTGATGCGCTTC
sensor-assay potency score (higher = more potent) (ABHD8): -0.147

TTGCGGTACACGGTGATCCGGC
sensor-assay potency score (higher = more potent) (ABHD8): -0.925

TTGTGGTGACAACATGACTGAC
sensor-assay potency score (higher = more potent) (ACTL6A): -0.897

TTTGCAATCAATTTCAACCGCA
sensor-assay potency score (higher = more potent) (ACTL6A): 0.585

TTATTCTATTAACACCATCTTT
sensor-assay potency score (higher = more potent) (ADAD1): -0.934

TTTCCGTGAACAATCTCCCAAA
sensor-assay potency score (higher = more potent) (ADAM19): -0.808

TTTTCCGTGAACAATCTCCCAA
sensor-assay potency score (higher = more potent) (ADAM19): -0.446

TGGGCGACATCTCTTCTCCCGG
sensor-assay potency score (higher = more potent) (ADCYAP1): -1.69

TGACACTCCAAACTTTAGGCTC
sensor-assay potency score (higher = more potent) (ADC): -0.511

TTGATCACGGAAGCAATCTCTT
sensor-assay potency score (higher = more potent) (ADC): -0.838

TTAACCCTTTGTTTATACCTCT
sensor-assay potency score (higher = more potent) (ADCYAP1): -0.397

TTCAGTGACACTCCAAACTTTA
sensor-assay potency score (higher = more potent) (ADC): -0.979

TTGTTTATACCTCTTCCCTAGG
sensor-assay potency score (higher = more potent) (ADCYAP1): -0.956

TCTTCCTCTGGCCTGATCCCGG
sensor-assay potency score (higher = more potent) (ADCYAP1): -1.48

TTCCTCTGGCCTGATCCCGGGG
sensor-assay potency score (higher = more potent) (ADCYAP1): -1.18

TTCTGCAGCCATCAGCTGCCTT
sensor-assay potency score (higher = more potent) (ADC): -1.15

TCTTATAGCTCTTCCATCCATC
sensor-assay potency score (higher = more potent) (ADD2): -0.635

TTTGGTATCCTCGTCTCCCTTG
sensor-assay potency score (higher = more potent) (ADD2): -0.18

TTAAATGTAGAGATAGCTCCAT
sensor-assay potency score (higher = more potent) (ADD2): 0.598

TATCCCATAGACCAGCAGGGCC
sensor-assay potency score (higher = more potent) (ADCYAP1): -1.32

TTCCTCTCCACCTCTTTCTTGT
sensor-assay potency score (higher = more potent) (ADD2): -0.367

TCTGTTGTTTTGATCCTCCTTA
sensor-assay potency score (higher = more potent) (ADD2): 0.276

TGCTGTGCATGATTATCCCATA
sensor-assay potency score (higher = more potent) (ADCYAP1): -1.74

TTACATAAATACATGTTTGGAT
sensor-assay potency score (higher = more potent) (ADCYAP1): -0.0777

TTGTCAAACAGGACTGAGTTGA
sensor-assay potency score (higher = more potent) (ADC): -0.112

TTCCGGTAGCGGCTGTAGCTGT
sensor-assay potency score (higher = more potent) (ADCYAP1): -1.35

TCCGTGAAGATCCCGTCCGAGT
sensor-assay potency score (higher = more potent) (ADCYAP1): -1.83

ATGTTGTCAAAGACCAGCCAGT
sensor-assay potency score (higher = more potent) (ADC): -1.56

TAGGCCTCGTTAAGGATCCCGT
sensor-assay potency score (higher = more potent) (ADCYAP1): -0.922

TACGCCTCTTCCTCTGGCCTGA
sensor-assay potency score (higher = more potent) (ADCYAP1): -1.02

TAGCGGCTGTAGCTGTCCGTGA
sensor-assay potency score (higher = more potent) (ADCYAP1): -1.1

TTGACAGCCATTTGTTTCCGGT
sensor-assay potency score (higher = more potent) (ADCYAP1): -0.424

TTGCATACTTGAACTACAGCGA
sensor-assay potency score (higher = more potent) (ADC): 0.563

TTTTCAAGCAGGTGTCTGCAGG
sensor-assay potency score (higher = more potent) (ADC): -0.788

TTGGCTAGTCACTTTGAGCAGC
sensor-assay potency score (higher = more potent) (ADD2): -0.569

TTTGTTTATACCTCTTCCCTAG
sensor-assay potency score (higher = more potent) (ADCYAP1): 0.232

TAACCCTTTGTTTATACCTCTT
sensor-assay potency score (higher = more potent) (ADCYAP1): -0.602

TTCTTCTGCAGGATGGGGGTAG
sensor-assay potency score (higher = more potent) (ADC): -0.285

ATTTGTTTCCGGTAGCGGCTGT
sensor-assay potency score (higher = more potent) (ADCYAP1): -0.122

TAAATGTAGAGATAGCTCCATC
sensor-assay potency score (higher = more potent) (ADD2): -0.556

TGTCCGTGAAGATCCCGTCCGA
sensor-assay potency score (higher = more potent) (ADCYAP1): -0.344

TACACGATGGTCTTGGAGGTGG
sensor-assay potency score (higher = more potent) (ADC): -0.24

TTTGTTTCCGGTAGCGGCTGTA
sensor-assay potency score (higher = more potent) (ADCYAP1): -0.47

TTTCAGTGACACTCCAAACTTT
sensor-assay potency score (higher = more potent) (ADC): -0.644

TTGTTTCCGGTAGCGGCTGTAG
sensor-assay potency score (higher = more potent) (ADCYAP1): -0.993

TTGGATAGAACACACGAGCGAT
sensor-assay potency score (higher = more potent) (ADCYAP1): -0.826

TGGTCTTGGAGGTGGAACCATT
sensor-assay potency score (higher = more potent) (ADC): -1.77

ACACACAGGGTCTCGATGCTGG
sensor-assay potency score (higher = more potent) (ADRB1): -0.4

TGTCCACTGCTGAGACAGCGGC
sensor-assay potency score (higher = more potent) (ADRB1): -1.28

TTCAGCCACTGCCTCATCCAGC
sensor-assay potency score (higher = more potent) (AHCY): -0.886

TCGGCCAGCAGGATGATGCGGC
sensor-assay potency score (higher = more potent) (AHCY): -0.886

AAAACCTGGATGTTCTCTCTGA
sensor-assay potency score (higher = more potent) (AKR1C4): 0.359

TCATTGTTGATAAATATCTTGG
sensor-assay potency score (higher = more potent) (ALDH1A3): -0.45

TAGTCGGTGCTATTCGCTCTTT
sensor-assay potency score (higher = more potent) (ALDH1A3): -0.888

TTGTTAATGAAGCACGTCCCAG
sensor-assay potency score (higher = more potent) (ALDH9A1): -1.05

TTCTGTTTTGACATCGAAGGGG
sensor-assay potency score (higher = more potent) (ALDH1A3): 0.0292

TTATCCTAGTCTCTTTTCCTGT
sensor-assay potency score (higher = more potent) (ALDH9A1): -0.816

TAGATTTCCTCTATCGCAGTAG
sensor-assay potency score (higher = more potent) (ALDH9A1): 0.289

TTTTGAACTTCAGTATTGGTTG
sensor-assay potency score (higher = more potent) (ALDH1A3): -0.527

TTAAAGGGTAGCTCCACTGGTG
sensor-assay potency score (higher = more potent) (ALDH9A1): -0.285

TTCGATACTTTTGAACTTCAGT
sensor-assay potency score (higher = more potent) (ALDH1A3): -0.228

TTTTTGTGAACACGGCTGCTGT
sensor-assay potency score (higher = more potent) (ALDH1A3): -0.433

ATAAATATCTTGGTGAACTTGA
sensor-assay potency score (higher = more potent) (ALDH1A3): -0.0326

TTTCTTGATTAGTATCTACAAG
sensor-assay potency score (higher = more potent) (ALDH9A1): -1.25

TTCTTCGATACTTTTGAACTTC
sensor-assay potency score (higher = more potent) (ALDH1A3): 0.188

TAAGATTTTGTCGAACTGCTTT
sensor-assay potency score (higher = more potent) (ALDH1A3): 0.131

TATCTTGGTGAACTTGACCTCC
sensor-assay potency score (higher = more potent) (ALDH1A3): 0.362

TAATACACAAGGTCTCATGTAA
sensor-assay potency score (higher = more potent) (ALDH9A1): 0.189

TTTTTTGTGAACACGGCTGCTG
sensor-assay potency score (higher = more potent) (ALDH1A3): 0.356

TAGCAGTTGATCCAGACCGTTC
sensor-assay potency score (higher = more potent) (ALDH1A3): -1.2

TTCTTGATTAGTATCTACAAGG
sensor-assay potency score (higher = more potent) (ALDH9A1): -0.856

TTTGTGAACACGGCTGCTGTGA
sensor-assay potency score (higher = more potent) (ALDH1A3): -0.151

TTCAGTTGTACTGCCTCTGTAA
sensor-assay potency score (higher = more potent) (ALDH9A1): -0.536

TTAATTTGGGATCTTCAGGTAC
sensor-assay potency score (higher = more potent) (ALDH9A1): 0.221

TTTTGTCGAACTGCTTTTGATC
sensor-assay potency score (higher = more potent) (ALDH1A3): -0.787

TAATACTCCAGGCACTGCCAGG
sensor-assay potency score (higher = more potent) (ALDH9A1): -1.24

TTCTCTTATACTGAACGCCAAA
sensor-assay potency score (higher = more potent) (ALDH9A1): -1.4

TAACATTCAGTTGTACTGCCTC
sensor-assay potency score (higher = more potent) (ALDH9A1): -0.0109

TCTTTTTATCACTTCTTCGATA
sensor-assay potency score (higher = more potent) (ALDH1A3): -0.674

TCTTTCTGCACAAATACTCTTG
sensor-assay potency score (higher = more potent) (ALDH9A1): -0.35

TATAACCAAACGATCCACCTGG
sensor-assay potency score (higher = more potent) (ALDH9A1): 0.155

TTGGTTGAAGAACACTCCCTGA
sensor-assay potency score (higher = more potent) (ALDH1A3): -0.48

ATTGTTGATAAATATCTTGGTG
sensor-assay potency score (higher = more potent) (ALDH1A3): -0.0591

TTGAAGGGTTACATGTAGCAAA
sensor-assay potency score (higher = more potent) (ALDH1A3): -0.786

TTTCCTGACATTTTAAAGCCAC
sensor-assay potency score (higher = more potent) (ALDH1A3): -0.397

TCTGTTTTGACATCGAAGGGGT
sensor-assay potency score (higher = more potent) (ALDH1A3): 0.173

TTGATGAGTGGACCCATCCTTG
sensor-assay potency score (higher = more potent) (ALDH9A1): -0.479

TTCACATCATTCCACAGCGTGG
sensor-assay potency score (higher = more potent) (ALDH9A1): -1.5

TTGATTAGTATCTACAAGGCAC
sensor-assay potency score (higher = more potent) (ALDH9A1): 0.363

TAAAAAAATGTCAATGAGCTGA
sensor-assay potency score (higher = more potent) (ALDH9A1): -0.73

TTAGTTAATACACAAGGTCTCA
sensor-assay potency score (higher = more potent) (ALDH9A1): -0.528

TAACACTTTAGCACCCTGCTCC
sensor-assay potency score (higher = more potent) (ALDH9A1): 0.132

TTAAATCTCTGGGATAACCTGG
sensor-assay potency score (higher = more potent) (ANGPTL1): -0.522

TTGAACTGAAAACATCTTGGAC
sensor-assay potency score (higher = more potent) (ANAPC5): -0.413

TGTGTACCTGGAGTTATCCTGA
sensor-assay potency score (higher = more potent) (ANG): 0.329

TCACAAGCAACAACAACGTTTC
sensor-assay potency score (higher = more potent) (ANG): -0.587

TAGAATTTTTTCTTCTAGGAGG
sensor-assay potency score (higher = more potent) (ANGPTL3): -0.766

TTAATGTCCATGGACTACCTGA
sensor-assay potency score (higher = more potent) (ANGPTL3): -0.665

ATAACTTGTAATTATCTTGATT
sensor-assay potency score (higher = more potent) (ANGPTL1): -0.722

TTGACTTGTAGTTTATATGTAG
sensor-assay potency score (higher = more potent) (ANGPTL3): 0.386

AATGTGTTGATGTCTTTGCAGG
sensor-assay potency score (higher = more potent) (ANG): -1.22

TTTCTCTGTGAGGGTTTCCATT
sensor-assay potency score (higher = more potent) (ANG): -0.964

TTACATCGTCTAACATAGCAAA
sensor-assay potency score (higher = more potent) (ANGPTL3): -1.16

TACACTTGTTTTGTGAACCTCT
sensor-assay potency score (higher = more potent) (ANAPC5): 0.756

TTTGTGATCCATCTATTCGATG
sensor-assay potency score (higher = more potent) (ANGPTL3): -1.29

ATAGCTATCGGATCTCTTCTGC
sensor-assay potency score (higher = more potent) (ANAPC5): 0.457

TAGACTTTTTTATCACTCCAGT
sensor-assay potency score (higher = more potent) (ANGPTL1): -0.73

TGGTTTGGCATCATAGTGCTGG
sensor-assay potency score (higher = more potent) (ANG): -0.375

TTTATATGTAGTTCTTCTCAGT
sensor-assay potency score (higher = more potent) (ANGPTL3): -0.38

TTGAATACTAGTCCTTCTGAGC
sensor-assay potency score (higher = more potent) (ANGPTL3): -0.706

TCTGTGAGGGTTTCCATTCTTG
sensor-assay potency score (higher = more potent) (ANG): -0.487

TGCTTTCACAGTATCTGTCATC
sensor-assay potency score (higher = more potent) (ANG): -1.22

TTTTGCTTGCTGACAGTCTTTG
sensor-assay potency score (higher = more potent) (ANGPTL1): -0.992

TTGATGCTGCGCTTGTTGCCAT
sensor-assay potency score (higher = more potent) (ANG): -0.23

TAATTTTGAATTGTCCACCTCT
sensor-assay potency score (higher = more potent) (ANGPTL1): 0.889

TGTACCTGGAGTTATCCTGAGC
sensor-assay potency score (higher = more potent) (ANG): -1.14

TAGGTTTTCTCTGTGAGGGTTT
sensor-assay potency score (higher = more potent) (ANG): 0.619

TATAACATCACAGTAGACATGA
sensor-assay potency score (higher = more potent) (ANGPTL3): 0.929

TCCATCTACATCCACCACCAGT
sensor-assay potency score (higher = more potent) (ANGPTL1): -1.83

TTGCCATGAATAAATGTGTTGA
sensor-assay potency score (higher = more potent) (ANG): -0.499
